Data on seven compounds can be found in PubChem BioAssay (NCATS).

The target of test [1] is Lysosomal acid glucosylceramidase (Homo sapiens) (UniProt P04062). Description: Glucocerebrosidase-p2 (AID 348; in the data active means potency below about 10 µM; further: potency means the concentration at half of the fitted maximal effect). The following applies: purified GBA, blue fluorogenic substrate, 40 min. The procedure, abridged: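 Compounds titrated from 0.6 nM upwards against 0.2 nM enzyme in pH 5.9 citric acid/KH2PO4, taurocholate, tween-20; blue fluorogenic substrate 80 uM, 40 min room temperature, stopped and read Ex 365/Em 440 for AC50.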

The target of test [2] is Cytochrome P450 1A2 (Homo sapiens) (UniProt P05177). Description: p450-cyp1a2 (AID 410; calls by dose curve; further: potency means the concentration at half of the fitted maximal effect). The procedure, abridged:
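Human CYP1A2 (20nM) demethylated Luciferin-ME at its Km (100uM) in 100mM KPO4. After 10 min compound preincubation, NADPH regeneration ran the reaction 60 min at room temperature. Luciferin was read by luminescence, normalized to 57 uM furafylline.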

Test [3] in a line: NFAT Signaling Pathway (AID 444; active means well fitted curve in either direction with a large enough effect, not every such curve was filed as active;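 further: carbachol stimulus at about its EC50 of 1 µM final; on the % scale 0 is the no-effect control and ±100 the full control effect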). The note with it: Jurkat NFAT-bla M1, carbachol, beta-lactamase ratio, 5 h; at 7.69 µM (top of the series) unless noted. The procedure, abridged:
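Jurkat cells with NFAT-driven β-lactamase reporter and co-expressed M1 receptor, stimulated with carbachol (final 1 uM, ~EC50), compound titration, 5 h at 37 °C. CCF4 loaded 1 h at RT; 460/530 nm ratio gave %activity and AC50.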

The nature of test [4]: Stat Signaling Pathway (AID 446; active means well fitted curve in either direction with a large enough effect, not every such curve was filed as active;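 further: ME-180 cervical cancer cells given 40 pM IL-6 alongside compound; SIE-controlled beta-lactamase reporter measured as 460/530 nm FRET emission ratio; on the % scale 0 is the no-effect control and ±100 the full control effect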). The following applies: ME-180 SIE beta-lactamase reporter, IL-6 stimulated, 5 h; at 7.69 µM (top of the series) unless noted. The procedure, abridged: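 Screening format detects activators and inhibitors alike: ME-180 SIE-bla cells stimulated at 40 pM IL-6 for 5 hrs with compound, then dual-emission beta-lactamase read at 405 nm excitation.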

Test [5] addresses Glucocorticoid receptor (Homo sapiens) (UniProt P04150). Description: GR-EFC Redistribution (AID 451; calls by dose curve; further: potency means the concentration at half of the fitted maximal effect). The following applies: CHO-K1 GR-EFC translocation, beta-gal luminescence, 2 h. A digest of the protocol:
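CHO-K1 cells expressing nuclear EA and GR-ED fragments of b-gal; compounds titrated up to 46 uM final, 2 h at 37 C. GR nuclear translocation read as complemented b-gal luminescence after 1 h RT detection.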

Test [6] addresses Mitogen-activated protein kinase 10 (Mus musculus) (UniProt Q61831). Put plainly: JNK3 AlphaScreen Assay (AID 530; active means well fitted curve in either direction with a large enough effect, not every such curve was filed as active;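 further: kinase came from lysate of stimulated human HepG2 cells; signal reports phosphorylation of biotinylated GST-cJun 1-79 at Ser73 with 10 µM ATP; on the % scale 0 is the no-effect control and ±100 the full control effect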). The procedure, abridged:
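qHTS format: compounds tested as titrations against IL-1beta/TNF-alpha-activated HepG2 lysate JNK3 with biotin-GST-cJun substrate and 10 uM ATP at room temperature. Loss of anti-phospho-cJun AlphaScreen signal indicates inhibition.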
For orientation: In Alpha technology, singlet oxygen from a donor bead excites a nearby acceptor bead.

Test [7] has as its target 3',5'-cyclic-AMP phosphodiesterase 4B (Homo sapiens) (UniProt Q07343). Put plainly: qHTS Assay for Inhibitors of PDE-IV (AID 607; active means well fitted activation curve with a large enough effect in the main read-out, with a control signal flat, not every such curve was filed as active; further: % of control where 0% means no effect). A digest of the protocol: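 The readout is membrane depolarisation from a cAMP-sensing CNG channel, detected with a potential dye at ex 535/em 590. Cells were HEK293-derived (endogenous PDE-IV) at 1000 cells/well, titrated up to 22.9 uM final.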
In general terms: Quantitative high-throughput screening tests each substance at several concentrations.

Test [8] deals with Cytochrome P450 3A4 (Homo sapiens) (UniProt P08684). Put plainly: qHTS Assay for Activators of Cytochrome P450 3A4 (AID 885). Further: nearly all actives have a fitted effect of over 65% in size. A digest of the protocol:
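Steps: enzyme/substrate mix dispensed; compound added, 10 min RT; NADPH regeneration solution added, 60 min RT; luciferin detection buffer stops reaction; 20 min later luminescence measured.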

In test [9] the target is Cytochrome P450 2C19 (Homo sapiens) (UniProt P33261). Description: qHTS Assay for Inhibitors and Substrates of Cytochrome P450 2C19 (AID 899). Further: potency means the concentration at half of the fitted maximal effect; nearly all actives have a fitted effect of over 60% in size. A digest of the protocol: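 Signal comes from luciferase acting on luciferin released by CYP2C19-mediated hydroxylation of Luciferin-H EGE, 10uM (KM). Assay mix: 5nM enzyme, 50mM KPO4; 60 min at 37C with NADPH regeneration. Data normalized against 57uM ketoconazole.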

In test [10] the target is Dual specificity protein kinase CLK4 (Homo sapiens) (UniProt Q9HAZ1). Put plainly: qHTS Assay for Inhibitors of CDC-like Kinase 4 (Kinase-Glo Assay) (AID 1770). Further: nearly all actives have a fitted effect of over 65% in size. Further: potency means the concentration at half of the fitted maximal effect. The procedure, abridged: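 25 nM Clk4 with 100 uM RS repeat peptide and 1 uM ATP (final) in Tris pH7.5, 10 mM MgCl2, 4.5 h at room temperature. Remaining ATP measured by Kinase-Glo luciferase luminescence.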
The target in test [11] is Ubiquitin carboxyl-terminal hydrolase 1 (Homo sapiens) (UniProt O94782). Put plainly: Inhibitors of USP1/UAF1: Pilot qHTS (AID 504865). Further: nearly all actives have a fitted effect of over 35% in size. Further: potency means the concentration at half of the fitted maximal effect. The procedure, abridged: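 USP1/UAF1 complex at 1 nM preincubated 15 min at room temperature with compound, then Ub-Rho substrate added at 150 nM final. Fluorescence (480/540 nm) read kinetically in 50 mM HEPES pH 7.8, 0.5 mM EDTA, 1 mM TCEP, 0.1 mg/ml BSA, 0.01% Tween-20.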

Test [12] is described as follows: Primary qHTS for small molecule stabilizers of the endoplasmic reticulum resident proteome: Secreted ER Calcium Modulated Protein (SERCaMP) assay (AID 1508630). Further: on the % scale 0 is the no-effect control and ±100 the full control effect. The procedure, abridged: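 GLuc-SERCaMP-expressing SH-SY5Y cells, pretreated 16 h with compound, are challenged with thapsigargin to empty ER calcium stores; after 4 h, coelenterazine is added directly to the medium and luminescence is imaged.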

In test [13] the target is Glucocorticoid receptor (Homo sapiens) (UniProt P04150). Description: GR-GFP Redistribution (AID 450;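 active means compounds whose dose series gives a full or clear partial fitted curve of increased nuclear translocation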; further: potency means the concentration at half of the fitted maximal effect). The note with it: U2OS GR-GFP nuclear translocation, laser cytometry, 2 h.
Test [14] addresses Cytochrome P450 2C9 (Homo sapiens) (UniProt P11712). Put plainly: qHTS Assay for Inhibitors and Substrates of Cytochrome P450 2C9 (AID 883). Further: potency means the concentration at half of the fitted maximal effect; nearly all actives have a fitted effect of over 60% in size. The procedure, abridged:
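Signal: luciferase luminescence reporting luciferin produced by CYP2C9. Conditions: 10nM enzyme, Luciferin-H 100uM at KM, 25mM KPO4, 37C, 60 min NADPH-driven reaction. Reference: 57uM sulphaphenazole as 100% inhibition.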

Test [15] concerns the target Cytochrome P450 3A4 (Homo sapiens) (UniProt P08684). Description: qHTS Assay for Inhibitors and Substrates of Cytochrome P450 3A4 (AID 884). Further: potency means the concentration at half of the fitted maximal effect; nearly all actives have a fitted effect of over 50% in size. The procedure, abridged:
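20 nM human CYP3A4 with 25 uM Luciferin-PPXE (at KM) in 200 mM KPO4, preincubated 10 min with compound; NADPH regeneration started a 60 min RT reaction. Luciferin detected by luminescence, normalized to 57 uM ketoconazole as full inhibition.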

Test [16] concerns the target Dual specificity protein kinase CLK4 (Homo sapiens) (UniProt Q9HAZ1). Put plainly: qHTS Assay for Inhibitors of CDC-like Kinase 4 (ADP-FP Assay) (AID 1795). Further: nearly all actives have a fitted effect of over 60% in size. Further: potency means the concentration at half of the fitted maximal effect. The procedure, abridged: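 Recombinant Clk4 (6.25 nM) phosphorylated 100 uM RS repeat peptide with 1 uM ATP in 25 mM Tris pH 7.5, 10 mM MgCl2, 0.5 mM EGTA, 2.5 mM DTT, 0.01% Triton X-100 for 1 h. ADP was detected by Transcreener ADP2 competitive fluorescence polarization after 30 min at room temperature.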

The nature of test [17]: AP1 Signaling Pathway (AID 357; active means well fitted curve in either direction with a large enough effect, not every such curve was filed as active; further: on the % scale 0 is the no-effect control and ±100 the full control effect). The note with it: ME-180 (cervical carcinoma) AP-1-bla reporter, EGF-induced, beta-lactamase ratio, 5 h; at 7.69 µM (top of the series) unless noted. A digest of the protocol: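 Modulation of EGF-driven AP-1 transcription was assessed with a beta-lactamase reporter in ME-180 cells. Compound and EC50 EGF were co-incubated 5 hours at 37 °C before 2.5-hour CCF4 loading at room temperature and dual-emission reading.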

Test [18] concerns the target Dual specificity protein kinase CLK4 (Homo sapiens) (UniProt Q9HAZ1). Put plainly: qHTS Assay for Inhibitors of CDC-like Kinase 4 (ADP-Glo Assay) (AID 1771). Further: on the % scale 0 is the no-effect control and ±100 the full control effect; nearly all actives have a fitted effect of over 70% in size. A digest of the protocol:
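Clk4 (25 nM) was incubated 1 hr at room temperature with 100 uM RS repeat peptide and 1 uM ATP in buffer with 2 mM MgCl2, 0.5 mM EGTA, 2.5 mM DTT. ADP formed was quantified by ADP-Glo luminescence.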

A number with no mark means an inactive call. Records with an inconclusive call do not appear. Active and inactive are the calls of the source. Unless noted, the call rests on the fitted dose curve; in most records, active means well fitted curve in the direction sought with a large enough effect; inconclusive means small, poorly fitted or top-dose-only effect, or another doubt; inactive means no such curve, though single readings can be large; an effect the other way counts as inactive or inconclusive. Some results are limits rather than exact numbers.

Lysosomal acid glucosylceramidase (Homo sapiens), sequence (P04062 whole entry, looked up): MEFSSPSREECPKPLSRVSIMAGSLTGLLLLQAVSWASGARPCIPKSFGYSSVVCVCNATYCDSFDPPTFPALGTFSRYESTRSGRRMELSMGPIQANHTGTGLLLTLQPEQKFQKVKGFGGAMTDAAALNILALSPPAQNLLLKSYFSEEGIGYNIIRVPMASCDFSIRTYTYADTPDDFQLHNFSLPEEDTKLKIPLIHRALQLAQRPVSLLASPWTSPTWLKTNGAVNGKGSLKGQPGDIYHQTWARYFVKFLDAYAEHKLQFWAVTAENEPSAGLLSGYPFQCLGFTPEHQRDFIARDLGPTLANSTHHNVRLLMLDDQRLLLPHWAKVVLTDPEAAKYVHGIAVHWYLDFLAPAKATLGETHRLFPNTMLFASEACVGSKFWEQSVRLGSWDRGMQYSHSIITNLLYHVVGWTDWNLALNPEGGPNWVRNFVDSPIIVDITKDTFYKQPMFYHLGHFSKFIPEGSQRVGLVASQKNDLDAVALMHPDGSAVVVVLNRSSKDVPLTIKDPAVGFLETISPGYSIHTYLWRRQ
3',5'-cyclic-AMP phosphodiesterase 4B (Homo sapiens), sequence (Q07343 whole entry, looked up): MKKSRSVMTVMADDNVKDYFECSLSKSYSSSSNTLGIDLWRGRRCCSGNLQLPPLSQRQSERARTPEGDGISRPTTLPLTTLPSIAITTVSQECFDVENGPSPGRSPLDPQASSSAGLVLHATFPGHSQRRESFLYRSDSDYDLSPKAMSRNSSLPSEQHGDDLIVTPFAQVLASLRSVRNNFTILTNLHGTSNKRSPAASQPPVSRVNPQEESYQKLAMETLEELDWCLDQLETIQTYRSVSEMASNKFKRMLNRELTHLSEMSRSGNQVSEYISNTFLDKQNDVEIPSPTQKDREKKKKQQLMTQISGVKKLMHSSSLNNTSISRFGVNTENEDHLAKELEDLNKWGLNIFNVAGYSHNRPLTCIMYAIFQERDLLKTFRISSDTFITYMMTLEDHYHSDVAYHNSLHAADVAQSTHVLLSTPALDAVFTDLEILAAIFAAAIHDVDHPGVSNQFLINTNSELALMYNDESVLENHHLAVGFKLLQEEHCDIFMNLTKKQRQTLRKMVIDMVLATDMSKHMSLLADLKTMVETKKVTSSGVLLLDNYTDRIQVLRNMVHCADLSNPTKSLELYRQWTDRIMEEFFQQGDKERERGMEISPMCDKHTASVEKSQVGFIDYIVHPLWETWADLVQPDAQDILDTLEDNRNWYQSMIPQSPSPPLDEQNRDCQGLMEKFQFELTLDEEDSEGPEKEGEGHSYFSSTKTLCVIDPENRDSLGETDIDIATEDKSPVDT
Ubiquitin carboxyl-terminal hydrolase 1 (Homo sapiens), sequence (O94782 whole entry, looked up): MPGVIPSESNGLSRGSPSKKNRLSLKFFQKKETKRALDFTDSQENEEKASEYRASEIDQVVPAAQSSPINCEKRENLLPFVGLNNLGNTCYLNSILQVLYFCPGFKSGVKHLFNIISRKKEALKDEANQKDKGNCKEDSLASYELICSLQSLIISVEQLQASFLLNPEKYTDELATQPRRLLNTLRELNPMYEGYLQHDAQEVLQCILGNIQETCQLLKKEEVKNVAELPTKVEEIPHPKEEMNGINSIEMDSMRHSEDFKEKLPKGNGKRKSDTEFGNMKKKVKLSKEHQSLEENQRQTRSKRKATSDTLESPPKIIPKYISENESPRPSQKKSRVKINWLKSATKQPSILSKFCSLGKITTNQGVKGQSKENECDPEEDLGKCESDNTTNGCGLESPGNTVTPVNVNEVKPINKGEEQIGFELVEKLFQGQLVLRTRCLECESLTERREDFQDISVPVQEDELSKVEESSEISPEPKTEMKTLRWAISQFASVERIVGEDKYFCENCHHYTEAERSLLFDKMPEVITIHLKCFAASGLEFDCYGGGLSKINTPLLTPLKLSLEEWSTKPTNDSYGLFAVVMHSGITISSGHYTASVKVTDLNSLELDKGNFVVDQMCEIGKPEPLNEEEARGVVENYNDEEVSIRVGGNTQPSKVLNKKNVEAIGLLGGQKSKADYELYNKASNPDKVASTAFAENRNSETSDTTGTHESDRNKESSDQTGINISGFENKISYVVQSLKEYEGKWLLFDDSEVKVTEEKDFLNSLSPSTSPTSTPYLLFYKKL
Cytochrome P450 3A4 (Homo sapiens), sequence (P08684 whole entry, looked up): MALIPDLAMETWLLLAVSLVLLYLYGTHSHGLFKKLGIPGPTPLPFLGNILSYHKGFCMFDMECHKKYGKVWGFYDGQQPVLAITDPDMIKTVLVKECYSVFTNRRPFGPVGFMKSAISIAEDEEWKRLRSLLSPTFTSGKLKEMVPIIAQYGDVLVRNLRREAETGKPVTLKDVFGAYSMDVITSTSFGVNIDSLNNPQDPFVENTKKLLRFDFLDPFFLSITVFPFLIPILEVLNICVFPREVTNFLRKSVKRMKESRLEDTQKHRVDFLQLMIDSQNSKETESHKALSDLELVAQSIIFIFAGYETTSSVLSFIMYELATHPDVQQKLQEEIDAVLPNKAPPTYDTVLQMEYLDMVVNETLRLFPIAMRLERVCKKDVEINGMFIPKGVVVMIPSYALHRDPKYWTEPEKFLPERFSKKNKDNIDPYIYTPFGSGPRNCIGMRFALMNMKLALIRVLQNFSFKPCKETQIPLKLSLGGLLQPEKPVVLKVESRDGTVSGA
Cytochrome P450 1A2 (Homo sapiens), sequence (P05177 whole entry, looked up): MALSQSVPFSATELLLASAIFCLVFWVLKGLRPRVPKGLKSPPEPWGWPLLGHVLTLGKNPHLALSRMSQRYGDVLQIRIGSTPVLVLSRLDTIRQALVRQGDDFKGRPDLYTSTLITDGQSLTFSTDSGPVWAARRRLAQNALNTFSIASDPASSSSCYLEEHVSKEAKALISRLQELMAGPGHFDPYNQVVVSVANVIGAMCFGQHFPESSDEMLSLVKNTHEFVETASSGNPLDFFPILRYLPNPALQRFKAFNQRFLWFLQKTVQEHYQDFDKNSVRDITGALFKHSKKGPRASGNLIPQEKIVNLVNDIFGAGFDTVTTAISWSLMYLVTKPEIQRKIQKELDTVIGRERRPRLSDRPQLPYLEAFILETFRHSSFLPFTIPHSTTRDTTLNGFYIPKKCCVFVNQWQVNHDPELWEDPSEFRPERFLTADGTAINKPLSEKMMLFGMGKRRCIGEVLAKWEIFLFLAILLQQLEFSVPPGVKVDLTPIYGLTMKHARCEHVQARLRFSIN
Cytochrome P450 2C19 (Homo sapiens), sequence (P33261 whole entry, looked up): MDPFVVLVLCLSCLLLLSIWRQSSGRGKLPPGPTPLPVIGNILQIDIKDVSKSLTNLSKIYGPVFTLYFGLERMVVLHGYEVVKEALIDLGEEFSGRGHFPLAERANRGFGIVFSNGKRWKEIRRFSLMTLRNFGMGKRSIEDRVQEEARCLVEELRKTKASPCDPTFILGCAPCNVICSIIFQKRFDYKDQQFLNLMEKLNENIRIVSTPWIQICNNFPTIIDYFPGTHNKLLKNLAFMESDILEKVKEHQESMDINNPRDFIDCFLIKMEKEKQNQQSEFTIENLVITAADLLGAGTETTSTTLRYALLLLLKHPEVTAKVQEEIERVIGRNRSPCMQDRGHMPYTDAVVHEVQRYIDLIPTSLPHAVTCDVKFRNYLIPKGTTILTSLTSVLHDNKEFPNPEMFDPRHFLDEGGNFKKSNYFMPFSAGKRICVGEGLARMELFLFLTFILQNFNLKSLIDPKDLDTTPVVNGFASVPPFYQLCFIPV
Dual specificity protein kinase CLK4 (Homo sapiens), sequence (Q9HAZ1 whole entry, looked up): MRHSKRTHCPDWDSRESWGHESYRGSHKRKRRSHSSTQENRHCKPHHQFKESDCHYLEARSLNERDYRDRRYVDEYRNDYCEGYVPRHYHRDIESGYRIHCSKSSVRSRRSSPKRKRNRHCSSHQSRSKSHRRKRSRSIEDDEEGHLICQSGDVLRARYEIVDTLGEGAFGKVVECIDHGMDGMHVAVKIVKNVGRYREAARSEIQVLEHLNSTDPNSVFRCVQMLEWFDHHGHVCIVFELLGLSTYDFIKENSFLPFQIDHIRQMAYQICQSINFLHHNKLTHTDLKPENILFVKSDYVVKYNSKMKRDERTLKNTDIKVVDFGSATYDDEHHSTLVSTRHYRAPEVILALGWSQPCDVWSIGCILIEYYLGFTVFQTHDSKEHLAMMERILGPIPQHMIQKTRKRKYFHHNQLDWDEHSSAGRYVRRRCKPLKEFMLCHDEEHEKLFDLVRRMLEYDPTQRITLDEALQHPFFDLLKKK
Glucocorticoid receptor (Homo sapiens), sequence (P04150 whole entry, looked up, the tested form may be a part): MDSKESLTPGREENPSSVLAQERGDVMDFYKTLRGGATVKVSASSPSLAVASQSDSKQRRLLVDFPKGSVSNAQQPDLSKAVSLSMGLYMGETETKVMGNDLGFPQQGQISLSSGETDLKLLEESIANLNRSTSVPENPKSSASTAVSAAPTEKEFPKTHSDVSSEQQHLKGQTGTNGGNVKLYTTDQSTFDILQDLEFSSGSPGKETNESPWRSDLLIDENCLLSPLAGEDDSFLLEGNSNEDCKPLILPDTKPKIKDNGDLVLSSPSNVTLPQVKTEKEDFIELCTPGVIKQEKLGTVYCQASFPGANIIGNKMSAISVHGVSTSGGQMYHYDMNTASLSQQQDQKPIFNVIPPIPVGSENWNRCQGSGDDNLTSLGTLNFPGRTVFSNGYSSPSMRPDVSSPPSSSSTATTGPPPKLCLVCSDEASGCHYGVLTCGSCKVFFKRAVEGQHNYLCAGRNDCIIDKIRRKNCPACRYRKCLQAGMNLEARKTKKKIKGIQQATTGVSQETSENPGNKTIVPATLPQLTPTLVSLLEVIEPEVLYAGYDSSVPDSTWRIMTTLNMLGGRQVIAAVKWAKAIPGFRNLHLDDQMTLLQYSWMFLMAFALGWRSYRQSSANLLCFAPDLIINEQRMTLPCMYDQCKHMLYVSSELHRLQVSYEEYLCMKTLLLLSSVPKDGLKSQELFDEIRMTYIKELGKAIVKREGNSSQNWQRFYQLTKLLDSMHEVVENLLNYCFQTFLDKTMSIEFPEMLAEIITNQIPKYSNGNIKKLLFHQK

Turning to `c1ccc(Nc2ncnc3ccc(-c4ccoc4)cc23)cc1`, the Potency in test [1] is more than 11.4 µM; in [2], 1.58 µM (active); in test [5] it was more than 46 µM; in test [9], 2 µM (active); in test [10], 0.708 µM (active). Besides, the activity change, negative = inhibition in test [3] was 14.5%. For the same compound, the activity, negative = inhibition in test [4] is -4.75%. Further, the Potency entry in [6], in test [7], in test [8] and in [11] was “inactive” in each case. Also, the outcome in test [12] was inactive.
On to `COc1ccccc1CCn1c(=O)c(-c2cn(C)c3ccccc23)nc2cncnc21`, for which the Potency is more than 11.4 µM in [1]; 1.26 µM (active) in test [2]; more than 9.22 µM in test [13]; more than 46 µM in [5]; 0.316 µM (active) in test [14]; 2.51 µM (active) in test [15]. For the same compound, the Potency in test [9] was 0.316 µM (active). The activity change, negative = inhibition in [3] was 19%. Besides, the Potency result in test [7], in test [8], in [10], in test [16] and in test [11] was “inactive” each time. Moreover, in test [12], the result was inactive.
Consider `N#Cc1cccc(-c2nc(NCc3cccnc3)c3ccccc3n2)c1`, for which the Potency was more than 11.4 µM in test [1]; 0.251 µM (active) in test [2]; more than 46 µM in [13]; more than 46 µM in [5]; 5.01 µM (active) in test [15]. In addition, the activity change, negative = inhibition in [17] was -20.1%; in [3], 28.2%. Also, in test [4], the activity, negative = inhibition was -21.4%. Moreover, the Potency entry in test [6], in test [8], in test [10] and in [11] was “inactive” in each case. For the same compound, the result in test [12] was inactive.
Take `Cn1c(=O)c(-c2cc(F)cc(F)c2)nc2cncnc21`: the Potency was more than 11.4 µM in test [1], 0.631 µM (active) in test [2], more than 9.22 µM in [13] and more than 46 µM in test [5]. The figures for the activity change, negative = inhibition in [17] and in test [3] were -3.06% and 3.39%, respectively. In addition, the activity, negative = inhibition in test [4] was 5.34%. For the same compound, the Potency entry in [6], in [7], in test [8], in test [18], in test [16] and in test [11] was “inactive” in each case. Moreover, the result in [12] was inactive.
For `Cn1cc(-c2nc3cnc(Oc4cccc(Cl)c4)nc3n(C3CC3)c2=O)c2ccccc21`, the Potency in test [1] was more than 11.4 µM; in [2] it was 12.6 µM (active); in test [13] it was more than 9.22 µM; in test [5], more than 46 µM. Besides, the activity change, negative = inhibition in test [3] was 6.59%. For the same compound, the activity, negative = inhibition in test [4] was 9.54%. Besides, the Potency result in test [6], in test [10], in test [16] and in test [11] was “inactive” throughout. For the same compound, the outcome in [12] was inactive.
In the case of `Clc1ccccc1-c1nc(NCc2cccs2)c2ccccc2n1`, the Potency is 1 µM (active) in test [2]; more than 46 µM in [5]; 6.31 µM (active) in [15]; 7.94 µM (active) in test [10]; 12.6 µM (active) in test [16]; 14.1 µM (active) in test [11]. Further, the activity change, negative = inhibition in test [3] was -8.75%. The activity, negative = inhibition in test [4] is 0.228%. Further, the Potency entry in test [6] and in test [8] was “inactive” in each case. Besides, the outcome in [12] was inactive.
In the case of `N#Cc1cccc(-c2cncnc2NCc2cccnc2)c1`, the Potency in test [1] was more than 11.4 µM; in [2] it was 5.01 µM (active); in test [13], more than 46 µM; in [5], more than 46 µM; in test [9], 3.98 µM (active). Moreover, the activity change, negative = inhibition in test [17] was 13%; in test [3], -3.61%. Also, the activity, negative = inhibition in test [4] was 6.63%. The Potency entry in test [6], in [7], in [8], in [10] and in test [11] was “inactive” in each case. Besides, in test [12], the outcome was inactive.
